# Records with an inconclusive call do not appear. Entries that show only a call come without a potency. Unmarked numbers belong to inactive results. Active and inactive are the calls of the source. The call rests on the fitted dose curve; in most records, active means well fitted curve in the direction sought with a large enough effect; inconclusive means small, poorly fitted or top-dose-only effect, or another doubt; inactive means no such curve, though single readings can be large; an effect the other way counts as inactive or inconclusive.
# What was measured:
# [1] = molecular target: Rap guanine nucleotide exchange factor 3 (Homo sapiens) (UniProt O95398); experiment: Confirmatory qHTS for antagonist of cAMP-regulated guanine nucleotide exchange factor 3 (EPAC1) (AID 1645880); settings: EPAC1 Rap1B-BODIPY-GDP exchange, fluorescence; activity, negative = inhibition: at 115 µM (top of the series); further: nearly all actives have a fitted effect of over 55% in size
# Procedure, shortened: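 Released BODIPY-GDP fluoresces less than Rap1-bound BODIPY-GDP; the signal is followed at 480/540 nm at 5-min intervals over 30 min, after 5 min at room temperature. Reactions contain 100 nM EPAC1, 250 nM RAP1B-BODIPY-GDP and 50 uM GDP; results are normalized to ATA and DMSO.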
# [2] = molecular target: Rap guanine nucleotide exchange factor 4 (Homo sapiens) (UniProt Q8WZA2); experiment: Confirmatory qHTS for agonist of cAMP-regulated guanine nucleotide exchange factor 4 (EPAC2) (AID 1645884);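 further: nucleotide exchange releases bodipy-GDP from Rap1 and this lowers its fluorescence; nearly all actives have a fitted effect of over 65% in size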; further: potency means the concentration at half of the fitted maximal effect
# [3] = molecular target: Rap guanine nucleotide exchange factor 3 (Homo sapiens) (UniProt O95398); experiment: Counterscreen qHTS for antagonist of cAMP-regulated guanine nucleotide exchange factor 3 (EPAC1) (AID 1645888)
# Procedure, shortened: (§1)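 Rap1B–BODIPY-GDP (250 nM) with 50 uM GDP; compounds pin-transferred to 9.74 nM–152 uM final (activator) or from 7.32 nM upwards (inhibitor). Fluorescence Ex/Em 480/540 nm read at 5 and 30 min, then after adding cAMP or buffer, at room temperature.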
# [4] = molecular target: Rap guanine nucleotide exchange factor 3 (Homo sapiens) (UniProt O95398); experiment: Counterscreen qHTS for agonist of cAMP-regulated guanine nucleotide exchange factor 3 (EPAC1) (AID 1645889); further: nearly all actives have a fitted effect of over 40% in size; further: potency means the concentration at half of the fitted maximal effect
# Procedure, shortened: as §1
# [5] = molecular target: Rap guanine nucleotide exchange factor 4 (Homo sapiens) (UniProt Q8WZA2); experiment: Confirmatory qHTS for antagonist of cAMP-regulated guanine nucleotide exchange factor 4 (EPAC2) (AID 1645885); further: nearly all actives have a fitted effect of over 25% in size; further: potency means the concentration at half of the fitted maximal effect
# [6] = molecular target: Tumor susceptibility gene 101 protein (Homo sapiens) (UniProt Q99816); experiment: qHTS Assay for Iinhibitors of HIV-1 Budding by Blocking the Interaction of PTAP/TSG101: Hit Validation (AID 651600); further: nearly all actives have a fitted effect of over 70% in size; further: potency means the concentration at half of the fitted maximal effect
# Procedure, shortened: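 FITC-PTAP peptide (50 nM final) binding to Tsg101 binding domain (10 uM final) was measured by polarization after 20 min at r.t. with compounds, in 10 mM HEPES pH 7.5 buffer with 0.15 M NaCl and 0.01% Tween 20.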
# Chain of Rap guanine nucleotide exchange factor 4 (Homo sapiens) (Q8WZA2 whole entry, looked up): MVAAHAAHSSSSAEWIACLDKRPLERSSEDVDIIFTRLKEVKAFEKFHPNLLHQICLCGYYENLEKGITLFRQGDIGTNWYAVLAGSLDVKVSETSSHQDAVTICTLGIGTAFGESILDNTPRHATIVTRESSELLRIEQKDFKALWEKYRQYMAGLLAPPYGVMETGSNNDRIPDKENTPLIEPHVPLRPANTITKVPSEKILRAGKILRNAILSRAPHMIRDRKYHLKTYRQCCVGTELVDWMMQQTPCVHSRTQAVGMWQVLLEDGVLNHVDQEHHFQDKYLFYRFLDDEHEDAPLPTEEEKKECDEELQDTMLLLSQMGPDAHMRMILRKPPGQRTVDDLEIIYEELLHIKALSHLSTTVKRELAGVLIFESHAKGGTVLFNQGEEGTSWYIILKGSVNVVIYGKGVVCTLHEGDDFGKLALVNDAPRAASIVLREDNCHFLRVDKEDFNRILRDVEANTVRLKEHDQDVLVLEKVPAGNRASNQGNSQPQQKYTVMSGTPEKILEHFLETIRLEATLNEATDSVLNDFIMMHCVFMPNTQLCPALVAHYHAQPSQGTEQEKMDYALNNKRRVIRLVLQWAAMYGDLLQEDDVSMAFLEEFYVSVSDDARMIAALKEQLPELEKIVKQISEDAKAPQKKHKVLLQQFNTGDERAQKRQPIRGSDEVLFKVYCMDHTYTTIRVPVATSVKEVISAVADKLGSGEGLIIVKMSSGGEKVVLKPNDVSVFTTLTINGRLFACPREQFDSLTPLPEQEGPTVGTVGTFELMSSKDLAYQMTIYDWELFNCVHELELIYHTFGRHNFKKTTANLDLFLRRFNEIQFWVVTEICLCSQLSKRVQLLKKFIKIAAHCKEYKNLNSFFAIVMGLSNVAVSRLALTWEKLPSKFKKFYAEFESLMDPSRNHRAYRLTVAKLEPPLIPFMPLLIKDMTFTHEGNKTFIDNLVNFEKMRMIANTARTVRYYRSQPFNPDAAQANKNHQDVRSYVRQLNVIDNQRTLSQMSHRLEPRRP
# Chain of Rap guanine nucleotide exchange factor 3 (Homo sapiens) (O95398 whole entry, looked up): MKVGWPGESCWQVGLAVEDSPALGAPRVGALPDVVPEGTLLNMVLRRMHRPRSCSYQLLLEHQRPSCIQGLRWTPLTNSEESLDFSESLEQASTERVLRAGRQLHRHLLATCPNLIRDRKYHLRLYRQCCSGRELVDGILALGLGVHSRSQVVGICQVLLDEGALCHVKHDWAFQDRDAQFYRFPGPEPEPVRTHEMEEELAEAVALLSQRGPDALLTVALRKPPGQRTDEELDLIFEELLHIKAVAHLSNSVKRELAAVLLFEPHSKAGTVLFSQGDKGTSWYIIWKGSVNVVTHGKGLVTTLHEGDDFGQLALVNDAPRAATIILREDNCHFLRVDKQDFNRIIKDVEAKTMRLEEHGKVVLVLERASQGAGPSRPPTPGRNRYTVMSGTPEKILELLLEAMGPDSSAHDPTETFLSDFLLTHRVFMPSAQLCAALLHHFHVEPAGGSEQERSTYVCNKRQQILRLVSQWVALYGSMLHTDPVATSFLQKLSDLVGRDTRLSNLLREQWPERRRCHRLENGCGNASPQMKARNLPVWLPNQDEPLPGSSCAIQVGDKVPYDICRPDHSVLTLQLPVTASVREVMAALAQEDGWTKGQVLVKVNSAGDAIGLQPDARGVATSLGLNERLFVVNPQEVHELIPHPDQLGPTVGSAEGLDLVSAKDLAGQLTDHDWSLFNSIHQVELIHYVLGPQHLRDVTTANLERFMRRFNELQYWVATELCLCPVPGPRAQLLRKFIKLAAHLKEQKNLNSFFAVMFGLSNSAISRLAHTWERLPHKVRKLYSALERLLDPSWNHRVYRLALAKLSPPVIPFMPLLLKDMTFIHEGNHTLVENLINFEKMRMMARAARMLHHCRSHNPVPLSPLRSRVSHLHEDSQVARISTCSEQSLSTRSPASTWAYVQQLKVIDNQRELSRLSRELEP
# Chain of Tumor susceptibility gene 101 protein (Homo sapiens) (Q99816 whole entry, looked up, the tested form may be a part): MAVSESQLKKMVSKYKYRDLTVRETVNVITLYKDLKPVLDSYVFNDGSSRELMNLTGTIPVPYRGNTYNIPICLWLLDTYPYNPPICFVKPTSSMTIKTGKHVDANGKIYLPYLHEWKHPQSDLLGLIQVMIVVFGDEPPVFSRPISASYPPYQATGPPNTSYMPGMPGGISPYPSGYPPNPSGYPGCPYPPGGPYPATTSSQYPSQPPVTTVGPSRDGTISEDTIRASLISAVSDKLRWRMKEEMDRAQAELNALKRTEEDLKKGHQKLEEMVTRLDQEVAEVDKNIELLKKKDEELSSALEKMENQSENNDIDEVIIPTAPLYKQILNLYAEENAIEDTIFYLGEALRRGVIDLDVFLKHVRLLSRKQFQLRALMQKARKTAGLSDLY
compound,measurement,setting,value
O=C1N(Cc2ccccc2)c2ccc(Cl)cc2C12OCCO2,Potency,[1],inactive
same,activation,[2],"2.15% [at 17.1 µM, percent relative to cAMP agonist control]"
same,"activity change, negative = inhibition",[3],-8.76% [at 30.8 µM]
same,activation,[4],35.6% [at 30.8 µM]
Cc1ccc(N=Cc2c(O)n(-c3nccs3)c(=O)c3ccccc23)c(C)c1,Potency,[1],inactive
same,Potency,[5],inactive
same,"activity change, negative = inhibition",[3],7.45% [at 30.8 µM]
CN(C)c1ccc(/C=C/c2ccnc3c(Cl)cccc23)cc1,Potency,[1],inactive
same,Potency,[5],inactive
CN(C)c1ccc(-c2cc3ccccc3c(=O)o2)cc1,Potency,[1],inactive
same,Potency,[5],inactive
same,Potency,[3],inactive
N#C/C(=C\c1ccc(Sc2ccc(Cl)cc2)o1)c1nc2ccccc2[nH]1,Potency,[1],inactive
same,Potency,[5],inactive
same,Potency,[3],inactive
O=C(C1=NN(c2ccccc2)C2C(=O)N(c3ccccc3)C(=O)C12)c1ccccc1 (stereo not given),Potency,[6],inactive
same,Potency,[1],inactive
same,activation,[2],"11% [at 17.1 µM, percent relative to cAMP agonist control]"
same,Potency,[4],15.8 µM (active)
Cc1ccc2oc(=O)n(Cc3ccccc3)c2c1,Potency,[1],inactive
same,activation,[2],"5.26% [at 17.1 µM, percent relative to cAMP agonist control]"
same,"activity change, negative = inhibition",[3],1.72% [at 30.8 µM]
N=C1/C(=C\c2coc3ccccc3c2=O)C(=O)N=C2SC=CN12,Potency,[1],inactive
same,Potency,[5],inactive
same,"activity change, negative = inhibition",[3],46.8% [at 30.8 µM]
CC(=O)/C(=N\Nc1ccccc1)Sc1cccc2cccnc12,Potency,[1],inactive
same,Potency,[5],84.9 µM (active)
same,Potency,[3],inactive
COc1ccc(/C=C2\C(=O)NC(=O)c3ccccc32)cc1OC,Potency,[1],inactive
same,Potency,[2],inactive
same,Potency,[3],inactive
Cc1cc(N(C)C)c(C)cc1/C=C/c1ccnc2ccccc12,Potency,[1],inactive
same,Potency,[5],inactive
CCCCNc1ccc2c3c(cccc13)C(=O)N(CCCC)C2=O,Potency,[6],4.11 µM (active)
same,Potency,[1],inactive
same,activation,[2],"-62.3% [at 17.1 µM, percent relative to cAMP agonist control]"
same,"activity change, negative = inhibition",[3],213% [at 30.8 µM]
same,Potency,[4],20 µM (active)
COc1cc2c(cc1OC)C1(C)N(CC2)C(C(C)=O)=NN1c1ccc(Cl)cc1 (stereo not given),Potency,[1],inactive
same,activation,[2],"18% [at 17.1 µM, percent relative to cAMP agonist control]"
same,"activity change, negative = inhibition",[3],5.93% [at 30.8 µM]
same,Potency,[4],3.55 µM (active)
O=C1c2ccccc2-c2onc3c(Br)cc(NC4CCCCC4)c1c23,Potency,[1],inactive
same,Potency,[2],inactive
same,Potency,[3],inactive
same,Potency,[4],inactive
Cc1ccc(/C=C/C(=O)c2ccc(N3CCOCC3)cc2)s1,Potency,[1],inactive
same,Potency,[2],100 µM (active)
same,Potency,[3],inactive
COc1ccc(CCNC(=S)N2CCN(S(=O)(=O)c3ccc(F)cc3)CC2)cc1,Potency,[1],inactive
same,Potency,[5],inactive
same,Potency,[3],inactive
COc1ccc(-c2csc3nc(C)nc(N4CCCCC4)c23)cc1OC,Potency,[1],inactive
same,Potency,[5],inactive
same,Potency,[3],inactive
N#CC(C#N)=C1C=C2C=C(N3CCCCCC3)CCC2CC1 (stereo not given),Potency,[1],inactive
same,Potency,[5],inactive
O=C(NCc1cccc(F)c1)c1cccc2c1C(=O)c1ccc(N3CCOCC3)cc1S2(=O)=O,Potency,[1],inactive
same,Potency,[5],inactive
same,Potency,[3],inactive

# Reference: PubChem BioAssay (NCATS)
